# Compound activity as filed in PubChem BioAssay.
# Most compounds without a hit are left out; they make up all but 0.71% or so of the library.
# RGS12 GoLoco inh = qHTS Assay for Inhibitors of RGS12 GoLoco Motif Activity (Red Fluorophore). Gai1:RGS12 GoLoco peptide FP, rhodamine, 10 min. Potency, µM (highest dose often 61.6 µM), for the others: at the top dose activity, negative = inhibition, actives largely listed as inhibitors. AID 880, 2007. 0.44% of 230,000 active. Guanine nucleotide-binding protein G(i) subunit alpha-1 (Homo sapiens), P63096; active means well fitted inhibition curve with a large enough effect, not every such curve was filed as active; inactive means no such curve, though single readings can be large or run the other way; further: on the % scale 0 is the no-effect control and ±100 the full control effect; nearly all actives have a fitted effect of over 30% in size
# RECQ1 helicase = qHTS Assay for Inhibitors of RecQ-Like Dna Helicase 1 (RECQ1); ATP-dependent DNA helicase Q1 (Homo sapiens), P46063; RECQ1 DNA unwinding, red fluorescence kinetic read; Potency, µM (doses to about 57.3 µM), inactives show at the top dose activity, negative = inhibition, hits mostly inhibitors; 0.54% of 240,000 active;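 further: plate controls were vehicle for no effect and no enzyme for full effect; nearly all actives have a fitted effect of over 30% in size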
#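 RECQ1T1 50 nM; forked duplex (20 bp + 30-nt ss tails) 200 nM, ATP 2 mM final; pH 8.0, 2 mM MgCl2, 2.5 ug/ml poly(dI-dC); 15 min compound preincubation; discontinuous kinetic read over 2 h at RT.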
# ERG-DNA inh = qHTS for Small Molecule Inhibitors of the ERG Ets/DNA interaction; Transcriptional regulator ERG (Homo sapiens), P11308; fluorescence polarization, His-ERG Ets domain / labelled DNA; Potency, µM (top dose mostly 76.9 µM), for inactives: at the top dose FP activity, negative = inhibition, most hits filed as inhibitors; 0.028% of 370,000 active; active means well fitted inhibition curve with a large enough effect in the polarisation, with a control signal flat; inconclusive means small, poorly fitted or top-dose-only effect, or effect the other way, or a change in a side signal; inactive means no such curve, though single readings can be large or run the other way; the % refers to the polarisation;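 further: polarization taken with two DNA probes labelled with fluorescein and Texas red; % of control where 0% means no effect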
#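 His-tagged ERG Ets domain (1 uM in the protein solution; 300mM KCl, 50mM Tris-HCl, 1mM EDTA, 1mM DTT, pH 7.5) received compound, then a probe mix of 5 nM fluorescein-DNA and 100nM Texas-615-DNA. Fluorescence polarization was read for both dyes.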
# BLM helicase inh = qHTS Assay for Inhibitors of Bloom's syndrome helicase (BLM); Potency, µM (doses to about 56.1 µM), without a hit: at the top dose activity change, negative = inhibition, actives largely listed as inhibitors; RecQ-like DNA helicase BLM (Homo sapiens), P54132; 0.2% of 350,000 active; recombinant BLM DNA unwinding, fluorescence dequenching;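 further: plate controls were vehicle for no effect and no enzyme for full effect; nearly all actives have a fitted effect of over 35% in size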
# Target sequence (P54132 whole entry, looked up): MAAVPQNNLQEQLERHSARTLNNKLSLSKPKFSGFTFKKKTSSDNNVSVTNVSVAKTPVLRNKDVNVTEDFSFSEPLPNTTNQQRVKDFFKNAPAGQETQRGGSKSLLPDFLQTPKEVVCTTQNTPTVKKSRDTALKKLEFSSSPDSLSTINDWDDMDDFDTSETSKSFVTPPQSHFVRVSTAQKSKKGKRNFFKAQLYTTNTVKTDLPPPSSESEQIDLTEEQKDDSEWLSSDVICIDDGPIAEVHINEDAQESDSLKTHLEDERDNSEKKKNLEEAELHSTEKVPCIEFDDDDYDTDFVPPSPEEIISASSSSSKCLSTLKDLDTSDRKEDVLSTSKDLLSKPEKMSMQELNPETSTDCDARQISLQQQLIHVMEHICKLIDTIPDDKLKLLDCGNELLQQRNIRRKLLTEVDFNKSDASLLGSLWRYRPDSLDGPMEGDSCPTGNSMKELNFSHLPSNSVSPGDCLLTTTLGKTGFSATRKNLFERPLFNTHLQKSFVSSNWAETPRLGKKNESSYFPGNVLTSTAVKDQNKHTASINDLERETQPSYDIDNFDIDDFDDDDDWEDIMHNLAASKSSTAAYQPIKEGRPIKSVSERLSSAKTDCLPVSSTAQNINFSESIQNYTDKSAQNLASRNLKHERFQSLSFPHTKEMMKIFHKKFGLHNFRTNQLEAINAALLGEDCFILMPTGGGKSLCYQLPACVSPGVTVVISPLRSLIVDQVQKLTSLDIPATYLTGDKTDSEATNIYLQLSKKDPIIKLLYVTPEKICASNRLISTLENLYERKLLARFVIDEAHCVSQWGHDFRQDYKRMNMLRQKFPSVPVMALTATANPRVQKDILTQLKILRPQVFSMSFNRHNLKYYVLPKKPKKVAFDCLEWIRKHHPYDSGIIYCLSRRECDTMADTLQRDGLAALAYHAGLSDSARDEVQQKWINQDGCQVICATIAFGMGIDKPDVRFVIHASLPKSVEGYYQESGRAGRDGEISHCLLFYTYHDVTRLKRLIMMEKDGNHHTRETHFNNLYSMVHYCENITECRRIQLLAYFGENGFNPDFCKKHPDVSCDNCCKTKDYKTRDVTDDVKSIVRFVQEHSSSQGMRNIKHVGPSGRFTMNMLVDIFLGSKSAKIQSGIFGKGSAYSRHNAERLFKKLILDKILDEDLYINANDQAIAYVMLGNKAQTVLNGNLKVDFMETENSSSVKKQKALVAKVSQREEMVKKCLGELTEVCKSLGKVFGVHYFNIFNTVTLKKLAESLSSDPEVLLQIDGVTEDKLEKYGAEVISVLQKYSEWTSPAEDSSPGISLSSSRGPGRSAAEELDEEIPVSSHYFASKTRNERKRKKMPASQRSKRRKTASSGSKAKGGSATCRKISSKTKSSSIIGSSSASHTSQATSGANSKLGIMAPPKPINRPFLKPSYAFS
# TR SRC2 fluor cs = Total Fluorescence Counterscreen for Inhibitors of the Interaction of Thyroid Hormone Receptor and Steroid Receptor Coregulator 2 | TRb/SRC2 Texas Red total fluorescence interference | Potency, µM (titrated, usually from 106 µM), for the others: top-dose fluorescence change, negative = quenching | 0.29% of 280,000 active; active means well fitted curve in either direction with a large enough effect; inconclusive means small, poorly fitted or top-dose-only effect; further: on the % scale 0 is the no-effect control and ±100 the full control effect
#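 Flags fluorescent or light-absorbing compounds by total fluorescence, S + 2P, at 555 nm excitation and 632 nm emission. Mixture: 20 nM Texas Red SRC2 peptide, 0.6 uM human TRb LBD, 1 uM T3, 5% DMSO; compound exposure 5 h at ambient temperature.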
# TRb SRC2 PPI = qHTS for Inhibitors of the Interaction of Thyroid Hormone Receptor and Steroid Receptor Coregulator 2 | Thyroid hormone receptor beta (Homo sapiens), P10828 | TRbeta-SRC2 peptide binding, fluorescence polarization; receptor liganded with 1 µM T3 | Potency, µM (doses to about 106 µM), for inactives: at the highest dose activity change, negative = inhibition, most hits filed as inhibitors | 0.065% of 280,000 active | AID 1469, 2008;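 further: plate controls were bound peptide for no effect and peptide without receptor for full effect; nearly all actives have a fitted effect of over 50% in size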
#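 Compounds were added to 0.6 uM TRb ligand-binding domain and 20 nM Texas Red-labeled SRC2 peptide in Tris buffer containing 1 uM T3, incubated 5 hr at ambient temperature, then read by fluorescence polarization.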
# The depositor's hits bear a star; i = inactive; ? = inconclusive; · = no result given; ! = not confirmed by another sample; [ ] = another dose, or the depositor's remark. Unless noted, the call rests on the fitted dose curve; in most records, active means well fitted curve in the direction sought with a large enough effect; inconclusive means small, poorly fitted or top-dose-only effect, or another doubt; inactive means no such curve, though single readings can be large; an effect the other way counts as inactive or inconclusive. Potency means the concentration at half of the fitted maximal effect.
SMILES,RGS12 GoLoco inh,RECQ1 helicase,ERG-DNA inh,BLM helicase inh,TR SRC2 fluor cs,TRb SRC2 PPI
CN(C)c1ccc(N/C=C/C(=O)C(C)(C)C)cc1,-5%,-20%,-4%,-7%,?,45µM*
COC(=O)CCCCCCCCCC[N+]1(C)CCCCC1,11µM*,0%,-1%,3%,1%,-10%
CCN(CC)c1ccc(/C=N/NC(=O)c2ccc(O)cc2)cc1,-9%,-6%,·,-5%,-2%,2%
CCOC(=O)NN1C(=O)c2ccccc2NC1c1ccc(N(C)C)cc1 (configuration not stated),6%,-10%,-4%,-2%,112µM*[quencher],-11%
CCc1ccc2occ(CC(=O)Nc3ccc(OC)c(Cl)c3)c2c1,·,·,3%,-9%,0.089µM*[quencher],-17%[53 µM]
CC[C@@]1(c2ccccc2)NC(=O)NC1=O,·,-9%,·,-3%,-2%,0%
CCCCCCCCCCCC[N+](C)(C)C,·,·,·,·,-2%[201 µM],8%[201 µM]
CC(C)CN(CC(C)C)c1nc(N)c(C#N)c(CC#N)c1C#N,10%,28µM*,16%,-8%,-1%,-12%
Cc1ccc(CSc2nc3c(c(=O)[nH]2)C(c2cccc(F)c2F)CC(=O)N3)cc1 (configuration not stated),·,·,3%,0%,8.9µM*[quencher],?
Cc1ccc(N=C2NC(=O)S/C2=C\c2ccco2)cc1,-8%,-8%,17%,22µM*,12%,6%
COc1cc(C[C@@H](C)[C@@H](C)Cc2ccc(O)c(OC)c2)ccc1O,·,·,8%,·,·,·
C#CCn1c(=O)c2c(nc(/C=C/c3cccc(OC)c3)n2C)n(CCCOP(=O)(O)O)c1=O,·,-2%,·,-1%,-5%,-1%
COc1cc(C)c(CC/C(C)=C/C=C/C(C)=O)c(C)c1C,4%,6%,·,-5%,-1%,6%
Cc1cccc(C)c1NC(=O)CN(C)S(=O)(=O)c1ccc2[nH]c3c(c2c1)CCCC3,·,·,-8%,-14%,22µM*[quencher],-8%
O=C1/C(=C\c2ccco2)SC(=S)N1C1CCCCC1,·,·,·,-6%,·,·
CC1(C)Oc2ccc3ccc(=O)oc3c2/C(=C/N)C1=O,6%,0%,-3%,-1%,-2%,-11%
O=C(NCc1ccc(F)cc1)C1CCCN(c2ncnc3onc(-c4ccc(F)cc4)c23)C1 (configuration not stated),·,·,2%,-2%,16µM*[quencher],-28%
Cc1ccc2nc(C)cc(C(=O)OCC(=O)c3ccc(Cl)c([N+](=O)[O-])c3)c2c1,12%,-2%,-9%,-7%,-2%,-9%
NS(=O)(=O)c1ccc(NC(=O)Cn2nc(C(=O)O)c3ccccc3c2=O)cc1,·,·,0%,1%,·,·
O=C1c2ccccc2C(=O)c2c(NC3CCCCC3)ccc(Nc3ccc(S(=O)(=O)O)cc3)c21,3.5µM*,·,·,·,·,·
Cc1noc(C)c1-c1ccc2ncnc(NCCN3CCOCC3)c2c1,-15%,2%,·,0%,·,·
